Results as given in ChEMBL document CHEMBL3988442, “University of Dundee, Small-Polar-MMV Screening Library” (2021).
In all, about 48,000 compounds went through this assay and about 13,000 (27%) showed an effect of 50% or more. This is one part of the list.

System: Wolbachia pipientis
Test: Anti-Wolbachia Cell-Based Screen
Format: functional
Set-up: scale not given: in the data most compounds retested in dose-response had high values
Details: 5 µM

SMILES | Percent Effect [%]
COCCC(=O)NCCc1nc(N(C)C)ncc1-c1ccncc1 | 140.1
CCc1nc(C(=O)N2CCN(CCc3ccc(OC)cc3)CC2)c[nH]1 | -9.12
Cc1cccc(CC(=O)NC2CCN(C(=O)NC(C)(C)C)CC2)c1 | 5.736
O=C([C@@H]1C[C@@H]2CCN(C3CCOCC3)C[C@H]2O1)N1CCCC1 | 111.9
CC(C)c1n[nH]c(C2CN(C(=O)C3=COCC3)CCO2)n1 (stereo not drawn) | -4.984
O=C(CN1CCC(Nc2ncccn2)CC1)Nc1ccccc1 | -0.5486
Cc1ncsc1C(=O)NC1CCN(Cc2cccnc2)CC1 | 3.367
COc1cccn(Cc2nnc(-c3cccc(F)c3)o2)c1=O | -11.98
O=C1CCC2(CCN(Cc3cc(F)ccc3Cl)CC2)CN1C1CCCC1 | -0.02537
CC(=O)N1Cc2nccn2CC(CNC(=O)c2ccnnc2)C1 (stereo not drawn) | -11.54
CC(=O)N1CCCCC1c1nc2c(c(N3CCCCC3)n1)CN(C)CC2 (stereo not drawn) | -9.745
CC(C)n1cnnc1CN(C)Cc1ccoc1 | 9.92
CCC(C)NC(=O)c1cccc(CNC(=O)CC(F)(F)F)c1 (stereo not drawn) | 4.521
O=S1(=O)NC2(CCCN(Cc3ccc(F)cc3)C2)COc2ccccc21 (stereo not drawn) | 98.49
CCCN(Cc1cccnc1)C(=O)C1CCCN(C)C1 (stereo not drawn) | -0.4884
CC(C(=O)N1CCc2ccccc2C1)n1cc(Br)cn1 (stereo not drawn) | 4.145
Cc1cc(C)n(CC2CCCCN2CC(=O)Nc2ccncc2)n1 (stereo not drawn) | 9.261
CNC(=O)CN1CC[C@H]2CN(C(=O)c3ccc(C)cc3)C[C@H]2C1.O=C(O)C(F)(F)F | 117
CC(=O)N(Cc1ncc(C)o1)C1CCN(Cc2noc(C)n2)C1 (stereo not drawn) | 3.628
CCc1ncnc2c1CCN(c1ncc(F)cn1)CC2 | -14.13
COc1cccc(CNc2nc(O)cc(C3CC(=O)N(C)C3)n2)c1 (stereo not drawn) | -3.669
O=C(c1[nH]nc(C2CC2)c1Cl)N1CCCC1 | -9.749
CC(C1CC1)N(CC(=O)NC(=O)NC1CC1)C1CC1 (stereo not drawn) | -6.692
O=C1CCNc2ccc(F)cc2CN1Cc1ccco1 | 96.92
COc1cccc(OCCNCc2c(C)nn(C)c2N(C)C)c1 | -5.717
Cc1noc(CN(Cc2ccco2)Cc2cccc3c2OCO3)n1 | -16.92

SMILES | Percent Effect [%]
CC(C)c1cc(C(=O)N2CCOCC2CC(=O)c2ccco2)nn1C (stereo not drawn) | 128.9
COc1cc(F)ccc1N1CCN(Cc2nnc(C3CC3)o2)CC1 | -5.388
Cc1cc(NC(=O)NCc2ccccc2OC(F)F)n(C)n1 | 8.208
O=C1N(CC2CC2)C2(CCSCC2)NC12CCCC2 | -1.128
CCCn1cc(C(=O)NCCc2ccncc2)c(C)n1 | -13.4
CC(NC(=O)NC1CCN(Cc2ccccn2)CC1)c1ccco1 (stereo not drawn) | 5.238
CN1CCOCC2(CCCN(C(=O)c3cn(C)cn3)C2)C1.O=C(O)C(F)(F)F (stereo not drawn) | -3.228
Cc1nn(C)c(C)c1C1CCCN1C(=O)CCCNc1ncccn1 (stereo not drawn) | 79.99
CC(C(=O)N1CCCN(Cc2ccc(C#N)cc2)CC1)n1ccnc1 (stereo not drawn) | -13.4
NC(=O)C1CCCN1Cc1nccn1CC(F)(F)F (stereo not drawn) | -2.704
CC(NC(=O)N1CCN(c2cccs2)CC1)c1ccc(C#N)cc1 (stereo not drawn) | -13.59
CNc1nc(CS(=O)(=O)c2ccccc2)cs1 | 7.424
CCC(C)(C)NC(=O)Nc1nnc(-c2ccccn2)s1 | -10.26
CCOCC(=O)N1Cc2cnc(-c3ccccc3)nc2C1 | 12.32
CC(C)CC(=O)N1CCN(Cc2cc(-c3ccncc3)nn2C)CC1 | 111
Cc1cnn(CC2CCCN2C(=O)CCc2nc3ccccc3[nH]2)c1 (stereo not drawn) | 1.047
O=C(NCCC1CN(Cc2c[nH]cn2)CCO1)Nc1ccccc1 (stereo not drawn) | -0.1872
CSCCC(=O)N1CCCC(c2nccn2Cc2ccncc2)C1 (stereo not drawn) | -15.94
Cc1cccnc1CN(C)C(C(=O)O)c1ccc(C(C)(C)C#N)cc1 (stereo not drawn) | -18.01
N#Cc1ccccc1CN1CCC(CN2CCOCC2)C1 (stereo not drawn) | 95.83
Cc1cc(C(=O)N2CCS(=O)(=O)CC2)c(C)o1 | 128.6
CC(C)NC(=O)N1CC(=O)c2sc(Nc3ccc(C#N)cc3)nc2C1 | 104.4
Cc1ncc(CNCC(=O)NCC(F)(F)F)n1-c1ccccc1 | -11.81
Cc1ccsc1CNC(=O)NC1CCCc2c1cnn2CCO (stereo not drawn) | 0.2453
CC(C)n1ncc2c1NC(=O)CSC2C(C)(C)C (stereo not drawn) | 1.885
COc1c(C)cnc(CN(C)C(=O)c2cccnc2N(C)C)c1C | -5.056

SMILES | Percent Effect [%]
Cn1c(C(N)=O)ccc1-c1ccccc1 | 3.483
COCCC(=O)N1Cc2nc3c(C)c(-c4cccs4)nn3c(O)c2C1 | 108.4
CNC(=O)CCCNc1cc(C)nc2cc(C)nn12 | 1.816
COCCNC(=O)Cn1cc2c(n1)c(C)nn2C | 124.1
O=C(NCc1ccco1)N1CCC(n2cc(-c3ccccn3)nn2)CC1 | 27.21
CCc1cc(C)nc(N2CCN(C(C)c3nc(C)no3)CC2)n1 (stereo not drawn) | 7.355
CC(C)n1ncc2c1NC(=O)C(C#N)C21CCCCC1 (stereo not drawn) | 14.23
Cn1cc(-c2ncnc3c2CCN(C(=O)c2cnccn2)CC3)cn1 | 113
CC(=O)N1CCN(Cc2ccc(F)cc2)CC2(CC(=O)N(C)C2)C1.O=C(O)C(F)(F)F (stereo not drawn) | 98.03
CN(C)CC(=O)N1Cc2nnn(C)c2C(COCC2CC2)C1 (stereo not drawn) | -6.376
OCc1ccc(CN2CCC(n3cc(C4CCCCC4)nn3)CC2)o1 | 0.3058
COc1ccc(F)cc1C(C)NC(=O)c1nnc(C)s1 (stereo not drawn) | 1.178
CCc1nc(CN2CCCN(C(=O)COC)CC2)cs1 | 6.894
CNC(=O)c1nnn(-c2ccccc2F)c1-c1ccccn1 | -7.96
CN(C)CCN1CCN(C)C2(CCN(c3nccs3)CC2)C1=O | -6.968
O=C(O)C(F)(F)F.O=C(c1ccnnc1)N1C[C@H](Oc2ccccn2)[C@H]2OCCC[C@H]21 | 96.83
CN1C(=O)c2ccc(C(=O)N(Cc3cnn(C)c3)C3CC3)cc2C1=O | 106.1
CC1(c2ccccc2)CCCN(Cc2cncn2C2CCCC2)C1 (stereo not drawn) | -2.034
CCOCC(=O)NCCn1ccc(-c2ccccn2)n1 | 107
CCc1cc(N2CCN(C(C)=O)CC2)n2nc(C)c(C)c2n1 | -3.628
COc1ccc(CN(C)C(=O)NC(C)c2nncn2C)cc1F (stereo not drawn) | -30.44
CC(C)n1ccnc1CN1CCOC(CCc2ccccc2)C1 (stereo not drawn) | -13.14
Cc1ccc(NC(=O)[C@H]2C[C@H](C(=O)O)CN(CC(C)C)C2)cn1 | 103.8
CNC(=O)CS(=O)(=O)C1CCN(S(=O)(=O)C2CC2)CC1 | -8.784
CNCC(=O)N1CCCC1c1cncc(Oc2ccc(F)cc2)n1.Cl (stereo not drawn) | 105.9
N#Cc1ccc(CN2CCN(C(=O)c3cc(C4CC4)[nH]n3)CC2)cc1 | -3.632

SMILES | Percent Effect [%]
COc1c(C)cnc(CNC(=O)c2cc(C)nc3c2c(C)nn3C)c1C | -8.384
COc1ccc(C(=O)N2CCC(Nc3cccnn3)CC2)c(OC)c1 | -3.344
CC(C)N(C)Cc1cnc2n1CCN(Cc1cccc(F)c1)C2.O=C(O)C(F)(F)F.O=C(O)C(F)(F)F | 118.2
Cc1[nH]ncc1C(=O)N1CCN(CC(O)C(C)(C)C)CC1 (stereo not drawn) | 6.282
Cc1nc(-c2cnn(C)c2)sc1C(=O)NCc1ccc(C)n1C | -0.2397
Cc1cc(C(=O)N2CCC3(CC2)C(=O)N(C)CCN3CC2CC2)c(C)o1.O=C(O)C(F)(F)F | 105.3
O=C1C=CC=N/C1=C(/O)NCCNS(=O)(=O)N1CCCCCC1 | -2.703
Cc1noc(C)c1CCCNC(=O)C1CCN(C(=O)C2CC2)CC1 | 11.33
Cc1noc(C)c1CN(C)C(=O)C1CCCCN1S(C)(=O)=O (stereo not drawn) | -0.5133
CN(Cc1nnc2n1CCC2)S(=O)(=O)c1cc(Br)ccc1Br | 5.695
CN(C)C(C)(C)CNCc1cn(C)nc1-c1cccnc1.Cl | 8.677
COc1ccc(CNC(=O)Nc2ccc(CN3CCOC3=O)cc2)cc1 | 12.97
Cc1cnn(CCC(=O)N2CCN(c3ncccc3Cl)CC2)c1 | 8.116
CN1CCC(N(Cc2ccccc2)C(=O)c2nccn3ccnc23)CC1 | 3.341
Cc1nn(C)c(C)c1NC(=O)CNC(c1ccccc1)C1CCCC1 (stereo not drawn) | -3.756
CC(C)CC1(C(=O)NCCc2nncn2C2CC2)CCC1 | -4.64
CCN1CC(=O)c2sc(NC(C)C)nc2C1 | 96.98
COCC1CN(c2ccc(Cl)cc2C#N)CCO1 (stereo not drawn) | -47.15
Cc1nc(CN2CCOC3(CCCN(c4nccs4)C3)C2)cs1 (stereo not drawn) | -8.721
COc1ccccc1C1CCN(C(=O)c2ncccc2OC(C)C)C1 (stereo not drawn) | 1.547
COCCn1ccc(NC(=O)Nc2ccc(C)cc2)n1 | 3.618
Cc1cc(CNc2cccc(C(=O)N(C)c3ccccc3)c2)no1 | 2.006
CCNc1c(C#N)c(=O)n(C)c(=O)n1C | 7.391
Cc1cc(NC(=O)CCN2CCn3c(C)nnc3C2)no1 | -12.27
OC1CCCN(Cc2cn(CC3CCN(C4CCSCC4)CC3)nn2)C1 (stereo not drawn) | -15.38
